A selection: hits, their analogues and other compounds. The true share with any hit is near 9.4%.
SARS PLpro yeast: blocks SARS-CoV papain-like protease in a yeast assay; S. cerevisiae expressing SARS-CoV PLpro, growth rescue; Potency, µM (titrated, usually from 32.9 µM), most hits filed as activators; 0.19% of 330,000 active; calls by dose curve; note: nearly all actives have a fitted effect of over 55% in size
Pf growth 48h: inhibits P. falciparum growth in the first generation, 48 h; 5.9% of 310,000 active; P. falciparum luciferase growth in erythrocytes, 48 h; Potency, µM (top dose mostly 28.7 µM), most hits filed as inhibitors; AID 504832
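Luciferase-expressing parasites in RBCs, 2% Hct / 0.1% parasitemia final; RPMI 1640 + 0.5% Albumax; 37 C, 5% CO2, one generation; luminescence read-out, lower signal = inhibition.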
Pf growth 96h: inhibits malaria parasite growth, 96 h; Potency, µM (top dose mostly 28.7 µM), hits mostly inhibitors; 6.9% of 320,000 active; P. falciparum luciferase reporter growth, 96 h
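Cell-based qHTS: luciferase-tagged P. falciparum in erythrocytes (2% hematocrit, 0.05% parasitemia final) incubated with compounds for 96 hours, 37 C, 5% CO2; luciferase detection reagent then added and luminescence measured.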
AMA1 RON2 block: AMA1-RON2 (P. falciparum) interaction inhibition; AlphaScreen AMA1-biotinylated RON2 peptide binding; Potency, µM (series often up to 58.2 µM), hits mostly inhibitors; 0.2% of 360,000 active; note: nearly all actives have a fitted effect of over 45% in size
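AMA1 (3D7) with his tag at 25 nM final met compounds first, then biotinylated RON2 peptide at 25 nM; detection used donor plus acceptor beads, 10 µg/mL apiece, read by AlphaScreen after 30 min at room temperature.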
Hits are given with their value; - = inactive; ? = inconclusive; . = no result given; [ ] = remark or other dose. Unless noted, calls come from the whole dose curve; as a rule, active = well fitted curve in the direction sought with a large enough effect; inconclusive = small, poorly fitted or top-dose-only effect, or another doubt; inactive = no such curve, though single readings can be large; an effect the other way counts as inactive or inconclusive.

SMILES | SARS PLpro yeast | Pf growth 48h | Pf growth 96h | AMA1 RON2 block
Cc1ccccc1-n1nnnc1SCc1csc(-c2ccccc2)n1 | - | . | 9.28µM | -
COc1ccccc1N1C(=O)C2CC=CC(C)C2C1=O (centres undefined) | - | - | ? | -
Cc1ccc2oc(=O)cc(CN3CCC(C)CC3)c2c1 | - | ? | 5.9µM | -
COC(=O)C1=C(c2ccc(F)cc2OCc2ccccc2)C[C@@H]2CC[C@H]1N2C(=O)NCCN1CCOCC1 | - | 11.7µM | ? | -
CC1=C(C(=O)NC2CCCCC2C)C2(CCC(C)CC2)OC1=O (centres undefined) | - | 9.28µM | - | -
Cc1cccc(NS(=O)(=O)c2cccc(C(=O)NCC3(N4CCCCC4)CCCCC3)c2)c1 | - | 6.6µM | 8.3µM | -
O=C(NCc1ccccn1)C1CCN(S(=O)(=O)c2ccccc2)CC1 | - | - | - | -
CN1CCc2nc3sc(C(=O)C45CC6CC(CC(C6)C4)C5)c(N)c3cc2C1 | - | 9.28µM | 2.62µM | -
O=C(CCS(=O)(=O)c1ccc(Br)cc1)Nc1cc(F)ccc1F | - | - | ? | -
O=C(CC(=O)c1c(F)cccc1Cl)c1ccccc1O | - | 11.7µM | ? | -
Cc1nn(Cc2ccccc2)c(C)c1C(=O)OCC(=O)Nc1cccc(S(N)(=O)=O)c1 | - | - | - | -
COc1cc(O)cc2c1C(=O)OC(C)CCCC(=O)CCC/C=C\2 (centres undefined) | - | - | - | -
CCCc1nc2ccccc2n1CCc1ccccc1 | - | 3.29µM | 3.7µM | -
Cc1ccc(COc2ccc(/C=N/NC(=O)c3nnn(-c4nonc4N)c3COc3ccc(F)cc3)cc2)cc1 | - | ? | - | -
COc1ccc(-c2cc(C(=O)N3CC4(C)CC3CC(C)(C)C4)no2)cc1OC (centres undefined) | - | 0.93µM | ? | -
CCc1sc(N(C(=O)Cc2ccccc2)c2ccc(F)cc2)nc1-c1ccccc1 | - | . | - | -
CCc1ccc(NC(=S)/N=C(\N)Nc2nc(C)c3cc(CC)ccc3n2)cc1 | - | ? | ? | -
O=C(CCN1CCOCC1)NCC(=O)Nc1ccc(Br)cc1C(=O)c1ccccc1 | - | - | 13µM | -
COc1ccc(-c2cc(C(=O)Nc3cc(Br)ccc3O)no2)cc1 | - | 10µM | - | -
CCCN1CCN(C(=O)c2ccc(-c3ccc([N+](=O)[O-])cc3)o2)CC1 | - | ? | - | -
Cc1cc(C(=O)NCC2CCCO2)sc1C (centres undefined) | - | - | - | -
COc1ccc(N(CC(=O)NCCSCc2ccccc2C)S(=O)(=O)c2ccccc2)cc1 | ? | ? | 5.22µM | -
CC1CCCCN1C(=O)CSc1nc(N)nc(N)n1 (centres undefined) | - | - | - | -
CCOC(=O)N/N=C/c1cc(C)n(-c2ccccc2)c1C | - | ? | ? | -
COc1ccc2c(c1)c(CC(=O)Nc1ccccc1OC)c(C)n2C(=O)c1ccc(Cl)cc1 | - | - | 5.22µM | -
SMILES | SARS PLpro yeast | Pf growth 48h | Pf growth 96h | AMA1 RON2 block
O=[N+]([O-])c1ccc(OCCn2cncn2)cc1 | - | - | - | -
CN1CCN(CCC(=O)N2c3ccccc3Sc3ccc(Cl)cc32)CC1 | - | ? | - | -
COc1ccc(Br)cc1/C=N/NC(=O)c1nc(-c2ccccc2)n2c1CCCCC2 | - | . | 7.38µM | -
COc1ccc(C(=O)Nc2cc3c(cc2C#N)OCO3)cc1S(=O)(=O)N1CCN(C)CC1 | - | - | ? | -
COc1cc(CN2CCCC(C(=O)c3sccc3C)C2)cc(OC)c1O (centres undefined) | - | - | ? | -
CS(=O)(=O)Nc1nnc(SCC(=O)N(c2ccccc2)c2ccccc2)s1 | - | - | 2.62µM | -[2.32 µM]
CCOc1ccccc1N1C(=O)CC(=O)NC1=O | - | - | - | -
Cc1ccc(C(=O)N2CCN(c3ccc([N+](=O)[O-])c(NCc4ccco4)c3)CC2)cc1 | - | ? | 4.7µM | -
CC(C)OC(=O)c1cc2c(ccn2C)n1CC(=O)N(Cc1ccccc1)c1ccccc1 | - | ? | ? | ?
CCOc1ccc(CCNC(=O)C2CCN(S(=O)(=O)CC)CC2)cc1OCC | - | - | 2.6µM | -
CCOc1ccc(NC(=O)Cn2cc(C(=O)C3CC3)c3ccccc32)cc1 | - | - | 5.86µM | -
O=C(Nc1ccc(S(=O)(=O)N2CCOCC2)cc1)c1ccc(CN2CCc3ccccc3C2)cc1 | - | 12µM | - | -
O=C(CSc1nc2ccccc2o1)NCCOc1ccccc1 | - | - | ? | -
Cc1ccc(C(=O)Nc2cccc(C(=O)N/N=C/c3ccccc3F)c2)cc1 | - | - | ? | -
C[C@@]12C(=O)N(Cc3ccccc3)CC(=O)N1[C@H]1c3cc(Cl)ccc3OC[C@@H]1[C@@H]2c1ccccc1 | - | 9.3µM | ? | -
COC(=O)C1=C(c2ccccc2OCc2ccccc2)C[C@@H]2CC[C@H]1N2C(=O)NCc1ccc([N+](=O)[O-])cc1 | - | 12µM | ? | -
CCCc1cc(=O)oc2c3c(cc(OCC(=O)NCCN4CCOCC4)c12)OC(C)(C)CC3 | - | ? | 9.28µM | -
Nc1nc(CN2CCOCC2)cs1 | - | - | . | -
C=C(C)c1cccc(C(C)(C)NC(=O)N2CC(C)OC(C)C2)c1 (centres undefined) | - | - | - | -
O=C1NC(=O)C(=Cc2ccccc2OCCOc2ccc([N+](=O)[O-])cc2)C(=O)N1 | - | - | - | -
Cc1ccc(OC(C)C(=O)Nc2cc(C)on2)cc1 (centres undefined) | - | - | 4.7µM | -
O=S(=O)(NC1c2cccc3cccc(c23)C1N1CCN(CCO)CC1)c1ccccc1 (centres undefined) | - | 14.7µM | - | -
CN(C(=O)CSc1nncn1-c1ccccc1)C1CCS(=O)(=O)C1 (centres undefined) | - | - | - | -
Cc1cc(=O)[nH]c2ccc(S(=O)(=O)NC3CCCCC3)cc12 | - | - | 10µM | -
CCc1nnc(NC(=O)CCS(=O)(=O)Cc2ccccc2)s1 | - | - | - | -
CCOc1ccccc1Oc1coc2cc(OC)ccc2c1=O | ? | - | - | -
Cc1csc(NC(=O)C(C)N2C(=O)c3ccccc3S2(=O)=O)n1 (centres undefined) | - | - | - | -
COc1ccc(C(CNC(=O)c2cccc(NC(=O)c3cccs3)c2)N2CCCC2)cc1 (centres undefined) | - | 12µM | 5.9µM | -[11.6 µM]
Clc1ccc(-c2nnc(-c3cccc4ccccc34)o2)cc1Cl | - | - | - | -
COC(=O)C1=C(c2ccc(F)cc2OCc2ccccc2)C[C@@H]2CC[C@H]1N2C(=O)NCc1ccc(N(C)C)cc1 | - | 12µM | ? | ?
